Test results as given in ChEMBL document CHEMBL3988442, “University of Dundee, Small-Polar-MMV Screening Library” (2021).
The campaign covered roughly 48,000 compounds. About 13,000 (27%) showed an effect of 50% or more. The list shows a part of the results.

The compounds below were run on Wolbachia pipientis (assay: Anti-Wolbachia Cell-Based Screen). Conditions: 5 µM.
Assay type: functional
Set-up: scale not given: in the data most compounds retested in dose-response had high values

Point of comparison: CN(C)C1CCN(C(=O)c2cc(-c3ccn(C)n3)n3ccccc23)CC1.O=C(O)C(F)(F)F, “Percent Effect” value 86.54%. Against it:
- CN(C)c1nccc(CNC(=O)NCc2ccco2)n1 — lower, -7.993%
- Cc1ccc(CNC(=O)NCc2ccco2)s1 — higher, 117.2%
- O=C(NCc1cc(Cl)ccn1)NCc1ccco1 — lower, -0.04027%
- CNC(=O)CCOC(=O)c1cccc(-n2ccc(C(F)(F)F)n2)c1 — lower, -14.03%
- Cc1nn(C)c(N(C)C)c1CNCc1cccc(Br)c1 — lower, -4.706%
- CCc1sc(C(=O)Nc2cnn(CCN(C)C)c2)cc1C — lower, 11.53%
- CCn1cc(NC(=O)c2cccc(OCC(F)(F)F)n2)cn1 — lower, 10.55%
- Cc1noc(NC(=O)c2ccc(Br)cc2)n1 — lower, 7.251%
- CCN(CC)c1nc(C)cc(C(=O)Nc2cnn(CC)c2)n1 — higher, 114.1%
- Cc1ccc(NC(=O)c2n[nH]c(-n3cnnc3)n2)cc1C — lower, 9.368%
- CCN(Cc1cccc(C(N)=O)c1)c1ccccc1 — lower, 7.168%
- CCN(CC)c1nc(C)cc(C(=O)Nc2cccc(C(N)=O)c2)n1 — higher, 132.2%
- CN(C)C(=O)c1cccc(NC(=O)c2cnn(C)c2)c1 — lower, -1.797%
- CCN(CC)c1nc(C)cc(C(=O)Nc2ccc(Br)cc2)n1 — higher, 134.8%
- CC(C)(C)CN[C@@H]1CO[C@H](CNC(=O)Nc2ccccc2)[C@H]1O — lower, -16.93%
- CCOc1ccccc1OCCN(C)Cc1nccn1C — lower, 8.395%
- CC(=O)N(Cc1noc(C)n1)C1CCN(Cc2ccccn2)C1 (centres undefined) — higher, 104.4%
- CC(=O)N(Cc1noc(C)n1)C1CCN(Cc2cc(C)on2)C1 (centres undefined) — lower, 0.668%
- CC(=O)N(Cc1noc(C2CC2)n1)C1CCN(Cc2ccccn2)C1 (centres undefined) — higher, 122.2%
- CC(=O)N(Cc1noc(C2CC2)n1)C1CCN(Cc2nccn2C)C1 (centres undefined) — lower, 3.362%
- CC(=O)N(Cc1noc(C2CC2)n1)C1CCN(Cc2cc(C)on2)C1 (centres undefined) — higher, 124.1%
- CC(=O)N(Cc1noc(C)n1)C1CCN(Cc2ccon2)C1 (centres undefined) — lower, 2.71%
- CCCC(=O)N(CCCN1CCOCC1)c1nc2c(C)ccc(Cl)c2s1.Cl — lower, 32.82%
- CN(C)CCOCC1CN(C(=O)N2CCCC2)Cc2ccnn2C1.O=C(O)C(F)(F)F.O=C(O)C(F)(F)F (centres undefined) — lower, -8.834%
- CSC(C)(C)CNC(=O)NCc1cccc(-n2cncn2)c1 — lower, 2.602%
- COCCOCCNC(=O)N1CCc2c(F)ccc(F)c2C1 — lower, -0.5371%
- N#Cc1cc(F)ccc1Cn1cncn1 — lower, 9.511%
- CNC(=O)Cc1noc(Cc2ccc3c(c2)CCCC3)n1 — lower, 11.56%
- CCn1cc(CN2CCC(O)(Cn3nc(C)ccc3=O)CC2)cn1 — higher, 106.9%
- Cc1ccc(=O)n(CC2(O)CCN(Cc3cnc(C)nc3)CC2)n1 — lower, -9.776%
- Cn1cnn(Cc2c(F)cccc2Br)c1=O — lower, 12.84%
- Cc1ccc(=O)n(CC2(O)CCN(Cc3ccsc3)CC2)n1 — lower, -12.71%
- Cc1ccc(=O)n(CC2(O)CCN(Cc3cnc(N(C)C)nc3)CC2)n1 — lower, 82.15%
- Cc1ccc(=O)n(CC2(O)CCN(Cc3cccs3)CC2)n1 — higher, 102.3%
- CN(C)CC1(O)CCCN(Cc2cnc(-c3ccco3)nc2)CC1 (centres undefined) — lower, 2.959%
- Cc1ccc(=O)n(CC2(O)CCN(Cc3c(F)cccc3F)CC2)n1 — higher, 89.56%
- CCn1ccnc1CN1CCC(Oc2ccccc2F)(C(=O)O)CC1 — lower, -0.1414%
- CN(C)c1cnn(CC(=O)N2CCN(Cc3cccs3)CC2)c(=O)c1 — lower, 2.186%
- Cc1noc(C)c1CN(C)C(C)c1cccs1 (centres undefined) — lower, -4.592%
- CCCn1cnc2c1CN(S(=O)(=O)c1ccc(F)cc1)[C@H](C(=O)OC)C2 — lower, -2.883%
- CCCC1(CNCc2ncc[nH]2)CCC1 — lower, -4.212%
- CCN1CCc2[nH]cnc2C12CCN(C(=O)CCCn1cncn1)CC2 — lower, 0.07379%
- CCC(C(=O)NCc1cccnc1)N(c1cccc(C)c1)S(C)(=O)=O (centres undefined) — lower, -6.23%
- COc1ccccc1COCC(O)CN(C)c1ccc(C)cc1C (centres undefined) — lower, -38.72%
- CCn1ccnc1C1CCN(C(=O)C(O)c2ccc(Cl)cc2)CC1 (centres undefined) — lower, -5.147%
- COc1ccc(C(=O)NC2CC2)c(OC2CCN(CCCSC)CC2)c1 — lower, -3.444%
- COCCN(CCOC)S(=O)(=O)N(C)Cc1ccncc1 — lower, 7.861%
- Cn1cc(CN2CC3(CCN(C(=O)c4ccoc4)C3)C2)cn1 — lower, 3.005%
- Cc1ccc(=O)n(CC2(O)CCN(Cc3ccoc3)CC2)n1 — higher, 91.7%
- Cc1nc2c(c(N3CC=CC3)n1)CCN(Cc1ccoc1)CC2 — lower, 2.971%
- Cn1cc(CN2CCC3(CC2)CC(=O)Nc2ccccc23)cn1 — lower, -46.12%
- Cc1ccc(=O)n(CC2(O)CCN(Cc3cnn(C)c3)CC2)n1 — higher, 99.25%
- CCN(CC)Cc1ccc(C(=O)NC2CCc3cc(Br)ccc32)o1 (centres undefined) — lower, -2.859%
- CC(C)c1cc(NCc2csc(C(C)C)n2)nc(N)n1 — lower, -18.23%
- COc1ccc(C(=O)Nc2cccc(SC)c2)c(OC)n1 — higher, 175.2%
- COc1ncccc1NC(=O)c1cccc(C)n1 — lower, -5.429%
- COc1ccc(C(CO)NC(=O)Nc2cccc(C(C)=O)c2)cc1 (centres undefined) — lower, -19.79%
- COc1ccc(NC(=O)c2cccc(OC)c2OC)cc1 — lower, -22.1%
- COc1ncccc1C(=O)Nc1ccccc1-c1ccc(=O)n(C)n1 — lower, -13.19%
- COc1ccc(C(=O)Nc2cccc(C(N)=O)c2)c(OC)n1 — higher, 132%
- COc1ccc(C(=O)Nc2ccccc2-c2ccc(=O)n(C)n2)cc1 — lower, 17.03%
- COc1ccc(C(=O)Nc2ccccc2C(C)C)c(OC)n1 — higher, 169%
- COc1cc(NC(=O)c2cccc(N(C)C)c2)cc(OC)c1 — lower, 6.421%
- CC(C)Oc1ncc(C(=O)N2CCc3ccc(O)cc3C2)cc1Cl — lower, -26.56%
- CN1N=C(c2nc(Cc3cccc(Br)c3)no2)CCC1=O — lower, -6.645%
- CC(C(=O)NC1CC1)S(=O)(=O)c1cc2c(cc1Cl)OCCO2 (centres undefined) — lower, -15.14%
- Cc1noc(C)c1CNS(=O)(=O)N(C)Cc1ccccc1Br — lower, -0.1877%
- CCc1noc(CN(C)C(=O)COc2cccc(Cl)c2C)n1 — lower, 4.111%
- O=C(O)C(F)(F)F.c1coc(CN2CCO[C@H]3[C@H](OCC4CC4)CC[C@@H]32)c1 — higher, 120.5%
- O=C(O)C(F)(F)F.c1csc(CN2CCO[C@H]3[C@H](OCC4CCCC4)CC[C@@H]32)n1 — lower, -7.308%
- O=C(O)C(F)(F)F.c1coc(CN2CCO[C@H]3[C@H](OCC4CCCC4)CC[C@@H]32)c1 — higher, 101%
- O=C(O)C(F)(F)F.c1coc(CN2CCO[C@H]3[C@@H](OCC4CC4)CC[C@@H]32)c1 — lower, 73.75%
- CC(C)NC(=O)[C@H]1C[C@@H]2[C@@H](C1)OCCN2Cc1ccco1.O=C(O)C(F)(F)F — lower, 1.513%
- CCC(Nc1ccc(Oc2cccc(C#N)c2)cc1)C(N)=O (centres undefined) — lower, 18.43%
- CC[C@@H](CO)NC(=O)c1coc(COc2ccc3sc(C)nc3c2)n1 — lower, -14.59%
- CCCc1noc(C(C)N2CC(n3cccn3)C2)n1 (centres undefined) — lower, 2.136%
- CCOCC1CN(Cc2ccc3c(c2)OCO3)Cc2ncn(C)c21 (centres undefined) — higher, 101.2%
- COCC1CN(Cc2ccc(OC)cc2)Cc2nn(C)cc21.O=C(O)C(F)(F)F (centres undefined) — lower, -23.14%
- COCC1CN(Cc2ccc3c(c2)OCO3)Cc2ncn(C)c21.O=C(O)C(F)(F)F.O=C(O)C(F)(F)F (centres undefined) — higher, 103.2%
- CN(C)CC1CN(Cc2ccc3c(c2)OCO3)Cc2nccn2C1.O=C(O)C(F)(F)F.O=C(O)C(F)(F)F (centres undefined) — lower, 4.386%
- CCOCC1CN(Cc2cc(C)on2)Cc2cn(C)nc21 (centres undefined) — lower, -1.224%
- CCOCC1CN(Cc2cnn(C)c2)Cc2nn(C)cc21.O=C(O)C(F)(F)F (centres undefined) — lower, -12.04%
- CCOCC1CN(Cc2ccc3c(c2)OCO3)Cc2nccn2C1 (centres undefined) — lower, 77.74%
- Cn1cnc2c1C(COCC1CC1)CN(Cc1ccc3c(c1)OCO3)C2.O=C(O)C(F)(F)F.O=C(O)C(F)(F)F (centres undefined) — lower, 34.98%
- CCCc1nnc(NCc2ccc(OC)c(C#N)c2)o1 — lower, -5.74%
- CN1C[C@@H](F)[C@@H](OCc2nc3ccc(C#N)cc3[nH]2)C1 — lower, 11.19%
- NC(=O)CN(C(=O)Cc1ccc(C(F)(F)F)cc1)C1CCCC1 — lower, 1.7%
- CCn1nc(C)c(CCn2ccnc2-c2cc3n(n2)CCCNC3)c1C — lower, -7.012%
- CC(C)CC(O)C1CCN(Cc2cnc(-c3cccs3)nc2)CC1 (centres undefined) — lower, 3.832%
- CN(C)S(=O)(=O)c1cccc(NC(=O)Cc2ccon2)c1 — lower, -6.04%
- COCCn1/c(=N\C(=O)CN(C)S(C)(=O)=O)sc2cccc(F)c21 — lower, 0%
- CC(=O)N1CCC(c2ccnc(Nc3cc(C(F)(F)F)ccn3)n2)C1 (centres undefined) — higher, 158.6%
- Cl.NCC(=O)N1CCC(c2ccnc(Nc3cc(C(F)(F)F)ccn3)n2)C1 (centres undefined) — higher, 119.4%
- O=C(CO)N1CCC(c2ccnc(Nc3cc(C(F)(F)F)ccn3)n2)C1 (centres undefined) — higher, 149.1%
- O=C(CC(F)(F)F)N1CCCC(c2nccn2Cc2ccncc2)C1 (centres undefined) — lower, -5.55%
- COCC(=O)N1CC(c2ccnc(Nc3cc(C(F)(F)F)ccn3)n2)C1 — higher, 171.1%
- Nc1ccc(C(=O)N2CCCC(c3nccn3Cc3cscn3)C2)cn1 (centres undefined) — lower, -28.34%
- O=C(c1cc(-c2ccn(CC3CC3)n2)n2ccccc12)N1CCCO1 — lower, -14.88%
- Cn1ccc(-c2cc(C(=O)N3CCC(O)CC3)c3ccccn23)n1 — higher, 101.1%
- CN1CCCN(C(=O)c2cc(-c3cc[nH]n3)n3ccccc23)CC1.O=C(O)C(F)(F)F.O=C(O)C(F)(F)F — lower, 9.313%
- Cc1nc(-c2cc(C(=O)N3CCN(C)CC3)c3ccccn23)cn1C — lower, 1.368%
- Cn1ccc(-c2cc(C(=O)N3CCC(C(N)=O)CC3)c3ccccn23)n1 — higher, 110.4%
- CC(C)n1ccc(-c2cc(C(=O)N3CCN(C)CC3)c3ccccn23)n1.O=C(O)C(F)(F)F — lower, -12.81%
- CC(C)c1nc(-c2cc(C(=O)N3CCN(C)CC3)c3ccccn23)cs1.O=C(O)C(F)(F)F — lower, -39.55%
- Cn1ccc(-c2cc(C(=O)N3CCCCC3)c3ccccn23)n1 — higher, 111.2%
- O=C(c1cc(-c2ccn(CC3CC3)n2)n2ccccc12)N1CCOCC1 — lower, -12.76%
- COCCn1cc(-c2cc(C(=O)N3CCCC3)c3ccccn23)nc1C — lower, -3.651%
- O=C(O)c1cc(-c2ccn(CC3CC3)n2)n2ccccc12 — lower, 0.5352%
